Experimental data: the supplement of paper PMC3545927
Some of the results follow. The hit rate among all sequences tested is not known here.

B1: HC965 (peptide)
chain: CAKCLIRLKPAGNASASA
B2: HC1339 (peptide)
chain: CATSGITGDNAGNASASA
B3: HC2278 (peptide)
chain: CATLEVVTSTAGNASASA
B4: FS-196 (peptide)
chain: CASSFRFPRTAGNASASA
B5: HC776 (peptide)
chain: CAPTGSGKSTAGNASASA
B6: FS-1576 (peptide)
chain: CATSPRTKRTAGNASASA
B7: FS-1553 (peptide)
chain: CAPSERTRRTAGNASASA
B8: FS-724 (peptide)
chain: CASSPRCKRTAGNASASA
B9: FS-76 (peptide)
chain: CAPTRRTKRTAGNASASA
B10: HC416 (peptide)
chain: CAPSPVVVGTAGNASASA
B11: HC2310 (peptide)
chain: CAVVPCHRPSAGNASASA
B12: HC376 (peptide)
chain: CADSLNTGWLAGNASASA
B13: HC380 (peptide)
chain: CAAGLFYHHKAGNASASA
B14: HC1892 (peptide)
chain: CATTPCSESWAGNASASA
B15: HC859 (peptide)
chain: CAKKKCDELAAGNASASA
B16: HC1272 (peptide)
chain: CADAELIEANAGNASASA
B17: FS-391 (peptide)
chain: CAYLRRRRRVAGNASASA
B18: FS-1247 (peptide)
chain: CAPVRRWRRVAGNASASA
B19: HC731 (peptide)
chain: CAPVRRRGDSAGNASASA
B20: FS-1519 (peptide)
chain: CADVSRARRVAGNASASA
B21: FS-1127 (peptide)
chain: CAGLGRRRRVAGNASASA
B22: FS-1126 (peptide)
chain: CAGLDRLRRVAGNASASA
B23: FS-633 (peptide)
chain: CAYINRKKKVAGNASASA
B24: HC1895 (peptide)
chain: CATTPCSHSWAGNASASA
B25: HC314 (peptide)
chain: CASIYPGHITAGNASASA
B26: HC1246 (peptide)
chain: CALTSMLTDPAGNASASA
B27: HC1835 (peptide)
chain: CAHTPCSGSWAGNASASA
B28: HC959 (peptide)
chain: CAAQAPPPSWAGNASASA
B29: FS-253 (peptide)
chain: CAINKRVKRDAGNASASA
B30: FS-642 (peptide)
chain: CAANHVVKRDAGNASASA
B31: FS-331 (peptide)
chain: CAGQSWVKRDAGNASASA
B32: HC1429 (peptide)
chain: CATHINSVWKAGNASASA
B33: HC2199 (peptide)
chain: CAEVPTSTWVAGNASASA
B34: HC1862 (peptide)
chain: CATQPCSGSWAGNASASA
B35: HC2365 (peptide)
chain: CAEVPCHLPSAGNASASA
B36: FS-368 (peptide)
chain: CAPESRKRREAGNASASA
B37: FS-435 (peptide)
chain: CAGSNRKVREAGNASASA
B38: FS-476 (peptide)
chain: CAPQSRGRREAGNASASA
B39: FS-2862 (peptide)
chain: CAGQKRSRSRAGNASASA
B40: FS-3180 (peptide)
chain: CAPVLRGQAGAGNASASA
B41: FS-1128 (peptide)
chain: CAGSMRANRIAGNASASA
B42: HC647 (peptide)
chain: CAPVVFSQMEAGNASASA
B43: HC273 (peptide)
chain: CAGCVPCVREAGNASASA
B44: FS-1207 (peptide)
chain: CAGSKRSRREAGNASASA
B45: HC399 (peptide)
chain: CAGSGPDQRPAGNASASA

Biological target: furin, P09958
Experiment: furin cleavage Z-score vs untreated control; higher = more cleavage, active = 3.5 or more, inactive = 1 or less, 8 variable residues between constant flanks
Protocol: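 Multiplexed peptide-cDNA fusion cleavage assay. 8-mer variable peptides flanked by constant Cys-Ala (N-term) and Ala-Gly-Asn-Ala-Ser-Ala-Ser-Ala (C-term) and conjugated to a cDNA oligonucleotide were bead-immobilised via the N-terminus. They were treated with purified furin at a 1:10 enzyme:substrate ratio in 50 mM HEPES pH 7.5, 1 mM CaCl2, 100 mM NaCl for 7.5, 15 or 30 min. Released cDNA was counted by next-generation sequencing, and log counts versus no-furin controls were lowess-adjusted and converted to robust Z-scores.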

furin, P09958, sequence (P09958 whole entry): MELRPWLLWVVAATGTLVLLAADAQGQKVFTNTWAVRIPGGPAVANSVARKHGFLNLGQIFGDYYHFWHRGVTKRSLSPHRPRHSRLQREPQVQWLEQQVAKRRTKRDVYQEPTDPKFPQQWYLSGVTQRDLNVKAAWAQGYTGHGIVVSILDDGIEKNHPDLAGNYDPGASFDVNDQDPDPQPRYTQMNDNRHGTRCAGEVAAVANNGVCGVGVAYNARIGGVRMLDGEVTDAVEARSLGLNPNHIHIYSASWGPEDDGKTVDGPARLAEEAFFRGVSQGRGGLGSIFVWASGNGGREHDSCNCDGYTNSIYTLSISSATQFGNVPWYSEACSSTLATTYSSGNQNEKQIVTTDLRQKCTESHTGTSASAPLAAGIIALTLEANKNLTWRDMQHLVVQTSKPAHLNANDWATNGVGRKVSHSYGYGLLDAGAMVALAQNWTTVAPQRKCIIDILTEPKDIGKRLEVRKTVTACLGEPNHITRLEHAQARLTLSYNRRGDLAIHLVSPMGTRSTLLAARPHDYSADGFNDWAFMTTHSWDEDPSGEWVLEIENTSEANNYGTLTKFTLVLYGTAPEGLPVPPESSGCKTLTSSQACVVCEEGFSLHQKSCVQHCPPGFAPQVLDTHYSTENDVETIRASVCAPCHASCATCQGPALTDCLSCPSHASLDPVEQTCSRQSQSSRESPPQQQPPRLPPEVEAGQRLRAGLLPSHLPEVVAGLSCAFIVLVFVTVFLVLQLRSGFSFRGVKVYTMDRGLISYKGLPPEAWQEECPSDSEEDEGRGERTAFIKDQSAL

Sequence | furin cleavage Z-score (7.5 min) | furin cleavage Z-score (15 min) | furin cleavage Z-score (30 min)
B1 | -0.996 (inactive) | 0.139 (inactive) | 0.507 (inactive)
B2 | 0.521 (inactive) | -1.94 (inactive) | -2.62 (inactive)
B3 | 2.04 | -0.134 (inactive) | -0.107 (inactive)
B4 | 0.00727 (inactive) | 0.495 (inactive) | 1.37
B5 | -0.612 (inactive) | -0.784 (inactive) | 0.917 (inactive)
B6 | 10.8 (active) | 10.5 (active) | 8.67 (active)
B7 | 6.49 (active) | 7.9 (active) | 7.83 (active)
B8 | 6.48 (active) | 5.33 (active) | 4.2 (active)
B9 | 10.6 (active) | 10.9 (active) | 7.13 (active)
B10 | 0.116 (inactive) | 0.136 (inactive) | -0.669 (inactive)
B11 | 0.864 (inactive) | 0.937 (inactive) | 1.82
B12 | -0.896 (inactive) | 0.0514 (inactive) | -1.36 (inactive)
B13 | -0.0785 (inactive) | -0.406 (inactive) | 0.464 (inactive)
B14 | -1.68 (inactive) | -0.885 (inactive) | 0.194 (inactive)
B15 | 0.206 (inactive) | -0.587 (inactive) | -1.61 (inactive)
B16 | 1.56 | 1.04 | 0.698 (inactive)
B17 | 9.87 (active) | 10.2 (active) | 8.18 (active)
B18 | 9.64 (active) | 9.32 (active) | 6.63 (active)
B19 | -0.373 (inactive) | 0.103 (inactive) | -0.876 (inactive)
B20 | 0.954 (inactive) | 1.02 | 1.74
B21 | 6.73 (active) | 8.39 (active) | 7.41 (active)
B22 | 0.977 (inactive) | 1.09 | 1.81
B23 | -0.8 (inactive) | -0.697 (inactive) | -0.973 (inactive)

Sequence | furin cleavage Z-score (7.5 min) | furin cleavage Z-score (15 min) | furin cleavage Z-score (30 min)
B24 | -0.676 (inactive) | 1.01 | -1.05 (inactive)
B25 | -1.99 (inactive) | -1.12 (inactive) | 0.0447 (inactive)
B26 | -0.19 (inactive) | -0.57 (inactive) | -0.448 (inactive)
B27 | -0.934 (inactive) | -0.656 (inactive) | -1.49 (inactive)
B28 | -0.328 (inactive) | 0.141 (inactive) | -1.2 (inactive)
B29 | 7.21 (active) | 5.79 (active) | 4.98 (active)
B30 | 8.87 (active) | 11.8 (active) | 8.5 (active)
B31 | 1.45 | 0.512 (inactive) | 1.11
B32 | -0.832 (inactive) | -2.14 (inactive) | -0.179 (inactive)
B33 | 0.334 (inactive) | -2.59 (inactive) | -0.0938 (inactive)
B34 | 0.195 (inactive) | -1.61 (inactive) | 0.946 (inactive)
B35 | 0.888 (inactive) | 0.887 (inactive) | 2.28
B36 | 13.9 (active) | 14.4 (active) | 11.3 (active)
B37 | 10.8 (active) | 11.2 (active) | 7.92 (active)
B38 | 13.1 (active) | 13.2 (active) | 8.24 (active)
B39 | 0.426 (inactive) | -2.34 (inactive) | 0.754 (inactive)
B40 | -0.625 (inactive) | 0.202 (inactive) | -0.205 (inactive)
B41 | -0.706 (inactive) | 0.0659 (inactive) | 0.059 (inactive)
B42 | 1.38 | 1.32 | 0.561 (inactive)
B43 | 0.467 (inactive) | 0.158 (inactive) | 1.81
B44 | 11.5 (active) | 11.8 (active) | 7.54 (active)
B45 | -0.948 (inactive) | 0.971 (inactive) | -0.827 (inactive)
